# Screen size: about 71,000 compounds; about 1,800 (2.5%) were called active. Entries that show only a call come without a potency. Another 26% or so got no clear call; they are omitted. The sample holds actives, similar compounds and a random draw of the others, so the mix is not that of the screen. Unmarked numbers belong to inactive results. Calls come from the whole dose curve; as a rule, active = well fitted activation curve with a large enough effect in the signal ratio, with a control signal flat (not every such curve was filed as active); inconclusive = small, poorly fitted or top-dose-only effect, or effect the other way, or a change in a side signal; inactive = flat fitted curve, though single readings scatter; the % refers to the signal ratio.
# Assay: Cell signaling CRE-BLA (Fsk stim)
# Settings: CHO CRE-bla reporter (cAMP response element driving beta-lactamase), forskolin EC10, beta-lactamase ratio; series mostly up to 38.2 µM
# Text: NIH Molecular Libraries Screening Centers Network [MLSCN]
# NIH Chemical Genomics Center [NCGC]
# Assay Provider: Marshall W. Nirenberg, U.S. National heart lung & blood institute
# Memories persist for different lengths of time, from seconds or minutes to a lifetime. There are two kinds of memory: short-term memory (STM) and long-term memory (LTM). STM lasts for minutes to hours, which maybe mediated by modifications of molecules involved in synaptic functions. LTM lasts for days or longer, and may be due to the formation of new synapses or restructuring of existing synapses. LTM, but not STM, requires gene transcription and synthesis of proteins. CREB (cyclic-AMP Responsive Element Binding Protein) is one of the candidates plays an important role for enhancement of some types of LTM. CREB, a family of transcription factors, regulates the transcription of genes containing cAMP Responsive Elements (CRE). CRE is a nucleotide sequence often found in the promoter regions of genes that are binding sites for CREB.
# Using a beta-lactamase reporter-gene under control of cAMP responsive element, a cell-based assay [CellSensor(TM) CRE-bla CHO developed by Invitrogen Corp.] was used to measure forskolin-induced signaling. Library compounds were measured for their ability to modulate positively or negatively the action of EC10 NKH 477, a water soluble forskolin, on reporter gene activity. Compounds were screened in a titration series in 1536-well format. Positive and negative modulators were identified based on the AC50 values derived from the screening data.
# NCGC Assay Protocol Summary
# 2000 cells/5uL in Opti-MEM medium containing 0.5% dialyzed FBS, 0.1 mM NEAA, 1 mM sodium pyruvate and 10 mM HEPES was dispensed into 1536-well plates and cells were cultured at 37 degrees Celsius overnight. […] And then the plates were incubated at 37 degrees Celsius for 3 hours. 1 uL of CCF4-dye mixture was added to each well. After incubated at room temperature for 2 hours the plates were measured on an EnVision plate reader at Excitation 405nm, Emission1=460nm and Emission 2=530nm. The %Activity was determined from the ratio of 460nm/530nm.
# Keywords: NIH Roadmap, MLSCN, MLSMR, qHTS, NCGC, CRE, beta-lactamase reporter-gene assay.
# Potency is the fitted concentration of half-maximal effect.
SMILES,Potency,"activity change, negative = inhibition"
c1cnn(-c2cc(N3CCOCC3)ncn2)c1,inactive,–
Cc1ccnc(SCCn2c(N(C)Cc3ccccc3)nc3c2c(=O)n(C)c(=O)n3C)n1,inactive,–
O=C1c2ccccc2-c2ncnc3c(N4CCOCC4)cc(N4CCOCC4)c1c23,2.51 µM (active),–
CC(C)C[C@@H](CC(=O)N[C@@H](CCC(=O)O)CC(=O)O)NC(=O)[C@@H]1CCCC[C@H]1NC(=O)C[C@@H](NC(=O)C[C@H](Cc1c[nH]c2ccccc12)NC(=O)[C@@H]1CCCC[C@H]1N)C(C)C,inactive,–
CC(=O)NC(C)c1nc2ccccc2n1Cc1ccccc1F (stereo unspecified),inactive,–
CCc1nc(Nc2ccc3nccnc3c2)c2oc3ccccc3c2n1,0.794 µM (active),–
CN1CCN(c2cc(=O)n(-c3ccc(Cl)cc3)c(=O)[nH]2)CC1,inactive,–
Cc1nnc2sc(-c3ccco3)nn12,inactive,–
O=C(Cn1cnc2c(cnn2-c2ccc(F)cc2)c1=O)NCCc1ccccc1,inactive,–
c1ccc2c(Nc3ccncc3)nc(-c3ccc4c(c3)OCO4)nc2c1,12.6 µM (active),–
COC(=O)c1ccc(C(NC(=O)OCc2ccccc2)/C(C)=C/[C@@H](C)C(=O)NCc2cc(C)on2)cc1 (stereo partly specified),inactive,–
N[C@@H](C(=O)O)c1ccc(P(=O)(O)O)cc1,inactive,–
CCCC[C@@H]1C[C@H]1C(NC(=O)c1ccco1)c1ccc(C(=O)OC)cc1 (stereo partly specified),inactive,–
CCNc1nc(SCCOc2ccccc2)nc(N(C)C)n1,3.98 µM (active),–
COC(=O)C1(C)C=CCN1C(=O)c1ccccc1 (stereo unspecified),inactive,–
CC1CN(c2cc(=O)n(Cc3ccc(F)cc3)c(=O)[nH]2)CC(C)O1 (stereo unspecified),inactive,–
Cc1cc(C)cc(N)c1,inactive,–
O=C1CC(N2CCN(C(c3ccccc3)c3ccccc3)CC2)C(=O)N1 (stereo unspecified),inactive,–
COCC(C)N=CC1=C(O)CC(C)(C)CC1=O (stereo unspecified),inactive,–

SMILES,Potency,"activity change, negative = inhibition"
O=C(O)CN(Cc1ccco1)S(=O)(=O)c1ccccc1,inactive,–
COC(=O)[C@@]1(C)C=C[C@@H](Cc2ccccc2)N1C(C)=O,inactive,–
COc1ccc(N)c(C)c1,inactive,–
CCCC(NS(=O)(=O)c1ccc(OC)cc1)C(=O)O (stereo unspecified),inactive,–
CCOc1ccccc1/C=c1\sc2nc(-c3ccco3)nn2c1=O,inactive,–
COc1ccccc1Nc1ncnc2c1oc1ccccc12,inactive,–
O=C(CCSc1ccccc1)NCCSc1ccccn1,inactive,–
Cn1c(=O)[nH]c(=O)c2c1nc(N1CCCCCC1)n2CC(=O)c1ccccc1,inactive,–
COc1ccc(O)c(C=Nc2cc(C)on2)c1,inactive,–
C#CCCCCCCCCCCCCCCCC(=O)O,inactive,–
COc1ccccc1NC(=O)CSc1nc2sc(C)c(C)c2c(=O)n1Cc1ccco1,3.98 µM (active),–
CC1COC2C(O1)N(S(C)(=O)=O)CCN2S(C)(=O)=O (stereo unspecified),inactive,–
O=C(O)c1c(Br)c(Br)c(Br)c(Br)c1C1c2ccc(O)cc2Oc2cc(O)ccc21,–,4.42% [at 7.6 µM]
COc1ccccc1CNc1ncncc1-c1cccc(NS(C)(=O)=O)c1,inactive,–
COc1ccc(-n2c(SC)nc(O)cc2=O)cc1,–,-26.5% [at 7.6 µM]
CCOC(=O)c1cnc2sccn2c1=O,inactive,–
COc1ccc(C2C(C#N)=C(N)Oc3n[nH]c(C)c32)cc1CN1CCN(c2ccc(F)cc2)CC1 (stereo unspecified),inactive,–
Cc1ccc2oc(=O)ccc2c1,inactive,–
C=CCNC(=O)C1CC=CCC1C(=O)O (stereo unspecified),inactive,–

SMILES,Potency,"activity change, negative = inhibition"
CCOc1cc2[nH]c(=S)n(CCCN3CCCC3=O)c(=O)c2cc1OCC,inactive,–
O=C(Nc1cccc(F)c1)c1ccc(S(=O)(=O)N2CCCC2)cc1,inactive,–
COC(=O)C1=C(C)NC2=C(C(=O)c3ccccc32)C1c1ccc(-c2ccc(C(=O)O)cc2)o1 (stereo unspecified),0.398 µM (active),–
CC1CN(Cc2nc3c(c(=O)n(C)c(=O)n3C)n2Cc2cccc(Cl)c2)CC(C)O1 (stereo unspecified),inactive,–
COc1ccccc1C(=O)n1nc(-c2ccccc2)nc1N,inactive,–
Cc1nc(SCC(=O)Nc2cc(C)on2)c2c(C)c(C)sc2n1,0.316 µM (active),–
COc1ccc(-n2c(=O)c(-c3cn(C)c4ccccc34)nc3cnc(OC)nc32)cc1,0.2 µM (active),–
COc1ccc(S(=O)(=O)N2CCC(C(=O)N3CCOCC3)CC2)cc1OC,inactive,–
Cc1cc(C)nc(-n2nc(C)cc2NC(=O)c2ccc(Br)o2)n1,1.26 µM (active),–
COc1ccc(-n2c(C)nc3c(cnn3-c3ccccc3)c2=O)cc1,inactive,–
COC(=O)C1C(=O)CC(C)(O)C(C(=O)OC)C1c1ccc2c(c1)OCO2 (stereo unspecified),inactive,–
CCOC(=O)c1oc2ccccc2c1NC(=O)c1cccs1,3.98 µM (active),–
COc1ccc(OC)c(NC(=O)Cn2c(=O)oc3ccccc32)c1,inactive,–
CCOC(=O)c1cnc(-n2nc(C)cc2C)nc1Nc1cccc(C(C)=O)c1,inactive,–
O=C(CCN1C(=O)c2ccccc2C1=O)Nc1ccncc1,inactive,–
CCCSc1nc2c(c(=O)n(C)c(=O)n2C)n1Cc1ccc(C)cc1,inactive,–
CCOC(=O)N1CCN(C(=O)C2CCN(c3ncnc4c3sc3cccc(F)c34)CC2)CC1,inactive,–
CC(Cc1ccccc1)C(=O)N(C)Cc1ccccc1 (stereo unspecified),inactive,–

# Source: PubChem BioAssay AID662 (National Center for Advancing Translational Sciences (NCATS), 2007)
